# From PubChem
# Gal4-VP16 FLuc = VP16 counterscreen qHTS for inhibitors of ROR gamma transcriptional activity; actives 3.5% (n = 310,000); Drosophila S2 Gal4-VP16 UAS-luciferase, luminescence, 20 h; Potency, µM (top dose mostly 53.6 µM), usual class: inhibitors;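 further: Gal4-VP16 expression switched on by copper sulfate through the metallothionein promoter; nearly all actives have a fitted effect of over 50% in size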
# RORgamma inh = qHTS for inhibitors of ROR gamma transcriptional activity. Drosophila S2 Gal4-RORgamma UAS-luciferase reporter, 20 h. Potency, µM (doses to about 53.6 µM), usual class: inhibitors. actives 5.4% (n = 310,000). AID 2551, 2010; further: nearly all actives have a fitted effect of over 60% in size
#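 ROR gamma transcriptional activity was tracked as Gal4-UAS luciferase output in stably transfected Drosophila Schneider cells, with compound added 1 hr before 700 uM copper sulfate induction and a 20 hr ambient-temperature incubation.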
# CtBP-E1A inh = qHTS Assay for Inhibitors of the CtBP/E1A Interaction | AID 651724, 2012 | CtBP / adenovirus E1A interaction (AlphaScreen) | actives 0.49% (n = 340,000) | activity change, % (concentration not given with the values) | AlphaScreen GST-E1A/His-CtBP binding, 1536-well; hits give low values; in the data active means activity change below about -65%; inconclusive means mostly about -30% to -63%
#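 Protein mix (5X: 125 nM each GST-E1A, His-CtBP) was incubated with pinned compound 2 h at 37 deg C in dark, in 50 mM Tris pH 8.0 buffer with 300 mM NaCl. Glutathione donor and nickel acceptor beads followed; AlphaScreen signal read after 1 h.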
# Six1-Eya2 blk = qHTS Assay for Inhibitors of the Six1/Eya2 Interaction; AID 651725, 2012; AlphaScreen GST-Six1/His-Eya2 binding, biochemical; hits give low values; actives 0.56% (n = 360,000); activity change, % (no concentration beside the values); Homeobox protein SIX1 (Homo sapiens) + Protein phosphatase EYA2 (Homo sapiens), …; in the data active means activity change below about -65%; inconclusive means mostly about -30% to -63%
# Target sequence (O00167 whole entry, looked up): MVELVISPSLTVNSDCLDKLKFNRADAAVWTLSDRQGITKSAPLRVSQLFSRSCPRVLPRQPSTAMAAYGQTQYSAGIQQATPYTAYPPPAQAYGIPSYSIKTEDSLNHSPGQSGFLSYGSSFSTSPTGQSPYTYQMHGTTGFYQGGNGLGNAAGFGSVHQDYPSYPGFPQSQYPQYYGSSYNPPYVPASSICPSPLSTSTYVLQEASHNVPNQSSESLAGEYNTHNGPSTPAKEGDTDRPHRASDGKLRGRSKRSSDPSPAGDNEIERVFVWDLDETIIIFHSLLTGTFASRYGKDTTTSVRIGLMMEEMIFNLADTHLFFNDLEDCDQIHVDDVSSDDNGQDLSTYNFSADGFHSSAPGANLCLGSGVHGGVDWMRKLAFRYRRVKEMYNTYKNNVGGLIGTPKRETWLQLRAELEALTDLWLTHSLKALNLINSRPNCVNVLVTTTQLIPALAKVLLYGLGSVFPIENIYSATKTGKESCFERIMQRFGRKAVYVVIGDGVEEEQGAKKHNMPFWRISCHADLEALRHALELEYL
# Target sequence (Q15475 whole entry, looked up): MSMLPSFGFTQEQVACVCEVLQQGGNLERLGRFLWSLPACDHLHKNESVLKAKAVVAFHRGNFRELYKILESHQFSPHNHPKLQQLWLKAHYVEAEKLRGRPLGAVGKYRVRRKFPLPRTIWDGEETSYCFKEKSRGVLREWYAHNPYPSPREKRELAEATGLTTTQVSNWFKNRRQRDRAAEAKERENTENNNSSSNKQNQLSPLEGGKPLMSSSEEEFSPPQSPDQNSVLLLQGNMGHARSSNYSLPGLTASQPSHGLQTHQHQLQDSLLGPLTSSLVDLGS
#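 AlphaScreen with GST-Six1 and His-Eya2 (5X mix: 250 nM and 500 nM), glutathione donor and nickel acceptor beads; buffer 50 mM Tris pH 8.0, 300 mM NaCl, 1 mM TCEP; 1 h at 37 C in the dark.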
# PKM2 act = qHTS Assay for Activators of Human Muscle isoform 2 Pyruvate Kinase | AID 1631, 2009 | purified PKM2, Kinase-Glo ATP luminescence, activation; response scale: 0% is enzyme alone, no compound | Pyruvate kinase PKM (Homo sapiens), P14618 | Potency, µM (highest dose often 57.5 µM), most hits filed as activators | actives 0.34% (n = 260,000); further: nearly all actives have a fitted effect of over 55% in size
#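 Kinase-Glo luminescence reports ATP generated from ADP (0.1 mM) and PEP (0.5 mM) by purified hPK-M2 after 1 h at room temperature, pH 7.2 imidazole buffer; intermediate enzyme activity allows detecting inhibitors and activators.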
# Hits are given with their value; 0 = inactive; ? = inconclusive; - = no result shown; [ ] = another dose, or the depositor's remark. Only some compounds are listed: those with a hit (about 5.6% of all), similar ones and a draw of the others. Unless noted, the call rests on the fitted dose curve; in most records, active means well fitted curve in the direction sought with a large enough effect; inconclusive means small, poorly fitted or top-dose-only effect, or another doubt; inactive means no such curve, though single readings can be large; an effect the other way counts as inactive or inconclusive.
SMILES,Gal4-VP16 FLuc,RORgamma inh,CtBP-E1A inh,Six1-Eya2 blk,PKM2 act
COc1ccc(/C=N/NC(N)=S)cc1,?,11µM,0,0,0
CN1C(=O)/C(=C\C(=O)c2cccs2)c2ccccc21,13µM,5.6µM,0,0,0
Cc1onc(-c2ccccc2)c1C(=O)Oc1cccnc1,0,7.9µM,0,0,0
O=C(CC1S/C(=N/N=C2CCCCCC2)NC1=O)Nc1ccccc1F (stereo not drawn),-,-,0,0,0
NC(=O)/C=C\C(=O)Nc1cccc(C(F)(F)F)c1,13µM,?,0,0,?
Cc1ccc(N2C(=S)NC3c4cc(Cl)ccc4OC2(C)C3C(=O)N(C)C)cc1 (stereo not drawn),0,11.2µM,0,0,0
CCN(CC)CCNC(=O)c1ccc(NC(=O)c2cccc(-n3cnnn3)c2)cc1,-,-,0,0,-
Cc1ccc(CNC(=O)CS(=O)Cc2nc(-c3ccccc3C)oc2C)cc1 (stereo not drawn),0,11µM,0,0,0
CN(Cc1ccccc1F)C(=O)CN1CCN(S(=O)(=O)c2ccc3c(c2)OCCCO3)CC1,-,-,-,0,-
CC(=O)N1CCN(Cc2nc(C(c3ccccc3)c3ccccc3)no2)CC1,0,0,0,0,0
Cc1cc(N2CCN(S(=O)(=O)c3ccc4ccccc4c3)CC2)n2ncnc2n1,0,0,0,0,17.8µM
Clc1ccc(CNc2ccc(CNc3ncn[nH]3)cc2)c(Cl)c1,12.6µM,?,0,0,0
COc1ccc(/C(C)=N/Nc2ncc(Cl)cc2Cl)c(O)c1,0.79µM,0.11µM,0,0,0
CCc1nc2ccccc2n1CCC(C)C,13µM,10µM,0,0,0
C(=N\Nc1ccccn1)/c1ccc(N2CCOCC2)cc1,0,?,0,0,0
O=c1cc(-c2ccccc2)oc2cc(O)c(O)c(O)c12,?,28µM,0,0,-
Cc1ccc(S(=O)(=O)N(C)C)cc1NC(=O)C(C)OC(=O)c1ccc2c(=O)n3c(nc2c1)CCC3 (stereo not drawn),-,-,-,0,-
CC(=O)N/N=C/c1ccc([N+](=O)[O-])o1,3.55µM,?,-,-,-
C/C(O)=C(/C#N)c1nc2ccccc2[nH]1,?,7.94µM,0,0,0
O=C(/C=C/c1ccc([N+](=O)[O-])s1)N1CCCC1,13µM,6.3µM,-,0,0
Cc1cccc(-c2[nH]c(C(C)(C)C)nc2-c2ccc3c(c2)OCO3)n1,7.1µM,1.8µM,-,-,-
COC(=O)c1sc(NC(=S)NNC(=O)c2c(Br)c(C)nn2C)c(C(=O)OC)c1C,?,6.31µM,0,0,0
COC(=O)c1ccc([N+](=O)[O-])cc1N1C(=O)C2C3CCC(C3)C2C1=O (stereo not drawn),0,0,-,0,0
c1ccc2oc(C3=NNC(=NC4CC4)SC3)cc2c1,11µM,3.5µM,0,0,0
Cc1ccccc1-c1cnc(C(O)c2ccc(-c3ccccc3)cc2)[nH]1 (stereo not drawn),-,-,?,0,-
SMILES,Gal4-VP16 FLuc,RORgamma inh,CtBP-E1A inh,Six1-Eya2 blk,PKM2 act
Cc1c(C(=O)NCCSCc2cccc(C(F)(F)F)c2)cnn1-c1ccc(Cl)cc1,0,0,0,0,0
CCN(CC)C(=O)CNc1ccc(C(F)(F)F)cc1[N+](=O)[O-],0,0,0,0,0
O=C(CCn1cccc1)N1CCc2ccccc21,0,0,0,0,0
COc1ccc(NCc2nc3ccccc3n2C)cc1,0,?,-,0,0[11.5 µM]
CC(=O)OCC1CC(COC(C)=O)C(COC(C)=O)CC1COC(C)=O (stereo not drawn),-,-,0,0,-
CN(Cc1ccccc1F)c1ncnc2sccc12,0,0,0,0,0
N#CCCn1cc(C=C(C#N)C#N)c(-c2ccc(-c3ccccc3)cc2)n1,20µM,?,0,0,0
O=C(CCCn1c(SCc2cc(=O)n3cc(Cl)ccc3n2)nc2ccccc2c1=O)NCC1CCCO1 (stereo not drawn),0,0,-,0,0
Cc1cccc(NC(=S)NCc2ccncc2)c1C,0,0,0,0,0
O=C(CCC(=O)N1CCOCC1)NCCc1ccc(Cl)cc1Cl,0,6.3µM,0,0,0
CC(=O)c1c(C)[nH]c(C(=O)COC(=O)CCCOc2ccccc2)c1C,0,0,0,0,0
COC(=O)CCCC(=O)N1CCC(CCC(=O)NCc2ccc(F)cc2)CC1,0,0,0,0,0
CCCN1CNC(=S)N(c2ccccc2OCC)C1,?,10µM,0,0,?
Nc1nc(Sc2c([N+](=O)[O-])cc(C(F)(F)F)cc2[N+](=O)[O-])n[nH]1,15.8µM,10µM,0,0,0
NC(=S)N/N=C/c1ccccc1OCc1cccc(Cl)c1,4µM,0.79µM,0,0,0
COCCNC(=O)C(c1ccc(C)cc1)N(C(=O)CCC(=O)Nc1ccccn1)c1ccccc1C (stereo not drawn),0,0,0,0,0
COc1ccc(C(=O)NC(=S)NNC(=O)c2ccccc2C)cc1,-,-,0,0,-
N#Cc1ccccc1NC(=O)CNc1ccc(Cl)c(C(F)(F)F)c1,11.2µM,?,0,0,0
COC(=O)CCN1CCC2CC1c1cc(Cl)ccc12 (stereo not drawn),-,-,0,0,-
CN(Cc1c(F)cccc1Cl)C(=O)c1cnc2ccccc2n1,0,0,0,0,0
Cc1cc(C)c(C#N)c(SCC(=O)Nc2nnc(-c3ccccc3)s2)n1,0,0,0,0,0
CSc1ncnc2c1ncn2CCCN1CCN(C(=O)C2CC2)CC1,-,-,0,0,-
C=CCN1C(=O)NC(c2ccc(OC)cc2)(C(F)(F)F)S/C1=C(\C#N)c1nnc(N2CCOCC2)n1-c1ccccc1 (stereo not drawn),12.6µM,4.47µM,0,0,0
Cc1sc2nc(SCC(=O)NCc3cccs3)[nH]c(=O)c2c1C,0,0,0,0,0
NC(=O)N/N=C/c1cn(-c2ccccc2)nc1-c1cccs1,0,0,0,0,0
SMILES,Gal4-VP16 FLuc,RORgamma inh,CtBP-E1A inh,Six1-Eya2 blk,PKM2 act
Cc1nc2ccc(N=NN(C)C)cc2[nH]1,0,0,?,0,10µM
Cc1cc(C)cc(OCC(=O)N/N=C/c2ccc([N+](=O)[O-])o2)c1,?,8.91µM,0,0,0
COc1ccc(C(=O)Nc2nc3ccc(OC)cc3s2)cc1,4.47µM,1.41µM,-72.3,?,0
Cc1ccc(-c2noc(CCCC(=O)Nc3cccnc3)n2)cc1,3.16µM,0.562µM,0,0,0
Cc1onc(-c2ccccc2)c1C(=O)N(CC(C)C)c1c(N)n(CC(C)C)c(=O)[nH]c1=O,-,-,0,0,-
CC(C)(C)OC(=O)NCCc1nnc(S(=O)(=O)Cc2ccc(Cl)cc2Cl)o1,7.08µM,?,0,0,0
CCOc1ncccc1C(=O)N(C)CC(=O)Nc1ccccc1SC,0,0,0,0,0
CN(CC(=O)Nc1sccc1C(N)=O)S(=O)(=O)c1ccc(Cl)cc1,-,-,0,0,-
Cc1ccc(-c2cn3cccc(C)c3n2)cc1,0,11.2µM,0,0,0
